AMPAR-TARP mod: GluA2-stargazin AMPA receptor complex modulation. HEK293 GluA2+stargazin, membrane potential dye (FDSS), glutamate EC50; hits were called plate by plate, in both directions. calls only at 30 µM. hit rate 3.5% among 40,000. AID 1259245;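 active means any of four per-well response measures lying three or more SD from its plate-wide compound average, in either direction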
GIRK2 act: Activates human GIRK2-containing potassium channels | P48051 | activation (% efficacy), % for hits at 37.5 µM | HEK293 GIRK2/NPY4 cells, thallium flux fluorescence | 34,000 tested, under 10 active | AID 1259324;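 active means primary screen hit, no activity in plain HEK293 cells, and in GIRK2-only cells above 5% efficacy rising with concentration; inactive means the rest, including fluorescent compounds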;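 further: efficacy is normalized control-subtracted fluorescence 15 s after thallium addition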
* marks the source's active call; other numbers are inactive results. Only a selection was taken, and hits are over-represented in it overall.

What do the screens show for `Cc1cccc(Cn2c(C3CC(=O)N(Cc4ccc(F)cc4)C3)nc3ccccc32)c1` (configuration not stated)?
AMPAR-TARP mod: inactive

How did COc1ccc(OC)c2sc(N(CCN(C)C)C(=O)c3cc(C)nn3C)nc12 do in these assays?
AMPAR-TARP mod: active; GIRK2 act: inactive

How did COc1ccccc1NC(=O)CN1CCC(c2nnc(-c3ccco3)o2)CC1 do in these assays?
AMPAR-TARP mod: inactive; GIRK2 act: inactive

How did COc1ccc(NC(=O)c2cc(-c3cccs3)nc3c2c(C)nn3C2CCS(=O)(=O)C2)cc1 (configuration not stated) do in these assays?
AMPAR-TARP mod: inactive; GIRK2 act: inactive

What do the screens show for `COc1cc(NS(=O)(=O)c2ccc3c(c2)CCCC3)ccc1N1CCCCC1=O`?
AMPAR-TARP mod: active; GIRK2 act: inactive

What do the screens show for `CCN(CC)C(=O)Oc1ccc2c(=O)c(-c3ccc(OC)c(OC)c3)c(C)oc2c1`?
AMPAR-TARP mod: active; GIRK2 act: inactive

How did COc1cccc2cc(C(=O)NCCc3csc4nc(-c5cccs5)nn34)oc12 do in these assays?
AMPAR-TARP mod: inactive; GIRK2 act: inactive

What do the screens show for `Cn1nnc2c(N3CCN(C(=O)NCc4cccs4)CC3)ncnc21`?
GIRK2 act: inactive

How did O=C(c1ccc([N+](=O)[O-])cc1)N(Cc1ccncc1)c1nc2c(F)cccc2s1 do in these assays?
AMPAR-TARP mod: inactive; GIRK2 act: inactive

How did Cc1ccc(CNC(=O)c2ccc3c(=O)n4c(nc3c2)SCC4)cc1 do in these assays?
AMPAR-TARP mod: inactive; GIRK2 act: inactive

What do the screens show for `O=C(Nc1ccc(N2CCCS2(=O)=O)cc1)Nc1cccc(Cl)c1`?
AMPAR-TARP mod: active; GIRK2 act: inactive

Results for Cc1c(NC(C)c2cc(Cl)ccc2O)c(=O)n(-c2ccccc2)n1C (configuration not stated) ?
AMPAR-TARP mod: active

How did CCOC(=O)c1ccc2nc(NC(=O)c3ccn(C)n3)sc2c1 do in these assays?
AMPAR-TARP mod: active; GIRK2 act: inactive

What do the screens show for `CNC(=O)CSc1nnc(-c2cn(C)nc2OC)n1CCOC`?
AMPAR-TARP mod: inactive; GIRK2 act: inactive

How did O=C(c1ccc(Cl)c(S(=O)(=O)N2CCOCC2)c1)N1CCc2ccccc21 do in these assays?
AMPAR-TARP mod: active

Results for CCOC(=O)NCc1nc2ccccc2n1Cc1ccccc1F ?
AMPAR-TARP mod: active; GIRK2 act: inactive

What do the screens show for `Cc1ccc(S(=O)(=O)N2CCC(C(=O)Nc3nc4c(C)cc(C)cc4s3)CC2)cc1`?
AMPAR-TARP mod: inactive; GIRK2 act: inactive

How did CC(C)NC(=O)C(=O)NCCN1CCN(c2ccc(Cl)cc2)CC1 do in these assays?
AMPAR-TARP mod: inactive; GIRK2 act: inactive

What do the screens show for `O=C1CN(Cc2ccc3c(c2)OCO3)C2CS(=O)(=O)CC2N1c1ccc(Cl)cc1` (configuration not stated)?
AMPAR-TARP mod: inactive; GIRK2 act: inactive

Results for COc1cccc(-c2cn(CC(=O)N3CCc4ccccc43)nc2N2CCOCC2)c1 ?
GIRK2 act: inactive

What do the screens show for `CCn1c(=O)c2c(nc3oc(C)c(C)n32)n(C)c1=O`?
AMPAR-TARP mod: active; GIRK2 act: inactive

Results for COc1ccc(N(Cc2cc(F)cc(F)c2)S(=O)(=O)c2ccc3nncn3c2)cc1 ?
AMPAR-TARP mod: inactive; GIRK2 act: inactive

How did CC(C)c1cccc2sc(N3CCN(C(=O)c4ccn(C)n4)CC3)nc12 do in these assays?
AMPAR-TARP mod: inactive; GIRK2 act: inactive

Results for O=C(Nc1ccccc1F)N1CCN(c2ccc(Nc3ccncc3)nn2)CC1 ?
AMPAR-TARP mod: inactive; GIRK2 act: inactive

Results for CCc1ccc(-c2cc3c(=O)n(Cc4nc(-c5cccc(C(F)(F)F)c5)no4)ccn3n2)cc1 ?
AMPAR-TARP mod: active; GIRK2 act: inactive

How did CC1CCN(CC(O)COCCOc2ccc(Cl)cc2)CC1 (configuration not stated) do in these assays?
AMPAR-TARP mod: active

How did COc1ccc(NC(=O)CN2CCCN(Cc3cc(C)ccc3C)S2(=O)=O)c(OC)c1 do in these assays?
AMPAR-TARP mod: inactive; GIRK2 act: inactive

How did O=C1c2ccc(-n3c(=O)c4ccccc4c4ccccc4c3=O)cc2C(=O)N1c1ccccc1 do in these assays?
AMPAR-TARP mod: inactive

How did COc1cc([N+](=O)[O-])cc2sc(NC(=O)CCCS(=O)(=O)c3ccccc3)nc12 do in these assays?
AMPAR-TARP mod: active; GIRK2 act: inactive

How did Cc1cnc2c(c1SCC(=O)Nc1ccc3c(c1)OCO3)c(=O)n(C)c(=O)n2C do in these assays?
AMPAR-TARP mod: inactive; GIRK2 act: inactive

Results for Cc1ccc(S(=O)(=O)NCC(O)c2ccc(C(F)(F)F)cc2)s1 (configuration not stated) ?
AMPAR-TARP mod: inactive; GIRK2 act: inactive

How did CSc1nn(CC(=O)Nc2ccc(Br)cc2)c(N)c1S(=O)(=O)c1ccc(C)cc1 do in these assays?
AMPAR-TARP mod: inactive; GIRK2 act: inactive

What do the screens show for `CCOC(=O)CN1C(=O)CN(C(=O)c2ccccc2)C1=S`?
AMPAR-TARP mod: active

What do the screens show for `COC(=O)CCC(=O)Nc1ccc(S(=O)(=O)N2CCCC2)cc1`?
AMPAR-TARP mod: inactive

Results for COc1ccc(C(CNC(=O)c2ccccc2Br)N2CCOCC2)cc1 (configuration not stated) ?
AMPAR-TARP mod: active; GIRK2 act: inactive

How did COc1cc(OC)cc(C(=O)Oc2c(S(=O)(=O)c3ccccc3)c(C)nn2C(C)(C)C)c1 do in these assays?
AMPAR-TARP mod: inactive

How did O=C(Nc1ccc([N+](=O)[O-])cc1)C1CCCN(c2ccc(-c3ccccc3)nn2)C1 (configuration not stated) do in these assays?
AMPAR-TARP mod: inactive; GIRK2 act: inactive

How did CCOC(=O)c1c(SCC(=O)NCCc2ccccc2)nc(=O)[nH]c1C do in these assays?
AMPAR-TARP mod: inactive; GIRK2 act: inactive

Results for CSCCC(C)(O)CNS(=O)(=O)c1ccc(Br)s1 (configuration not stated) ?
AMPAR-TARP mod: inactive

Results for COc1ccc(-c2c(C)nn3c(N4CCN(Cc5ccccc5)CC4)cc(C)nc23)cc1OC ?
AMPAR-TARP mod: active; GIRK2 act: inactive

What do the screens show for `Cc1nc(C)c(C(=O)N2CCN(c3ccc(N(C)C)nn3)CC2)s1`?
AMPAR-TARP mod: active; GIRK2 act: inactive

What do the screens show for `CCOC(=O)c1ccccc1NC(=O)CSc1c(C)cnc2c1c(=O)n(C)c(=O)n2C`?
AMPAR-TARP mod: inactive; GIRK2 act: inactive

How did COc1cc(OC)cc(C(=O)Nc2ccc(N3CCCCC3=O)c(OC)c2)c1 do in these assays?
AMPAR-TARP mod: inactive; GIRK2 act: inactive

What do the screens show for `COc1ccc(S(=O)(=O)NCc2ccccc2)cc1N(C)S(C)(=O)=O`?
AMPAR-TARP mod: inactive

What do the screens show for `O=C(COc1ccc(Cl)cc1)NCC1(O)CCOCC1`?
GIRK2 act: inactive

How did O=C(NCC1CCN(c2ccccn2)CC1)Nc1cccc(C(F)(F)F)c1 do in these assays?
AMPAR-TARP mod: inactive

Results for Cn1ccc(C(=O)N(CCN2CCOCC2)c2nc3ccccc3s2)n1 ?
AMPAR-TARP mod: active; GIRK2 act: inactive

What do the screens show for `O=C(/C=C\c1ccccc1)NNC(=O)c1cccn(Cc2ccc(F)cc2)c1=O`?
AMPAR-TARP mod: inactive; GIRK2 act: inactive

How did Cc1cccc(-n2nc3c(c2NC(=O)C(=O)NCc2ccco2)CS(=O)(=O)C3)c1 do in these assays?
AMPAR-TARP mod: inactive; GIRK2 act: inactive

How did COc1cccc2cc(C(=O)NCC3CCN(c4ncccn4)CC3)c(=O)oc12 do in these assays?
AMPAR-TARP mod: active; GIRK2 act: inactive

Results for Cc1ccc(NC(=O)CN2CCC(C(=O)NCc3ccco3)CC2)c(C)c1 ?
AMPAR-TARP mod: inactive; GIRK2 act: inactive

How did COc1ccc(S(=O)(=O)N2CCN=C2SCc2ccccc2F)cc1 do in these assays?
AMPAR-TARP mod: active

What do the screens show for `N#Cc1c(NC(=O)c2cc3ccccc3o2)sc2c1CCN(Cc1ccccc1)C2`?
AMPAR-TARP mod: active

High-throughput results deposited in PubChem BioAssay by several laboratories.
